Among the data in the supplement of paper PMC8540655 are larval motility values, retold here.

The structures appear in SMILES notation.

One test has as its system Aedes aegypti larvae. Nature of the test: larval motility relative to same well at 0 h (fraction); higher = more motile (less active compound), active = 0.4 or less. The conditions noted are these: 10 µM; 2 h. Here is the method:
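MMV Pandemic Response Box compounds were tested at 10 µM (1% v/v DMSO) on Aedes aegypti larvae (18-24 h after hatching, about 10 per well, 96-well plates). Motility was quantified with INVAPP (200-frame movies) at 0, 2 and 24 h. Each well's motility was divided by its own 0 h score, and the median of 3 independent screens is reported.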
Regarding `Nc1nc(N)c2c(Sc3ccccc3)cccc2n1`, the larval motility was 1.24 (inactive).

For `CC1CN(c2ncnc3c2c(-c2ccccc2)cn3-c2ccc(F)cc2)CC(C)O1` (stereo not given), the larval motility was 0.791 (inactive).

As for `Oc1cccc(C(Nc2nccs2)c2ccc3cccnc3c2O)c1` (stereo not given), the larval motility was 1.09 (inactive).

As to `Cc1ccccc1NC(=O)Nc1cccc([N+](=O)[O-])c1`, the larval motility is 1.19 (inactive).

For the compound `OB1OCc2cc(Cl)ccc21`, the larval motility was 0.664 (inactive).

Consider `CC[N+]1(C/C2=C/CCCCCC2)CCC(NC(=O)C2c3cc(Cl)ccc3Oc3ccc(Cl)cc32)CC1` (stereo not given), for which the larval motility was 1.22 (inactive).

With `Nc1nc(F)nc2c1ncn2[C@H]1O[C@@H](CO)[C@H](O)[C@@H]1O`, the larval motility is 0.949 (inactive).

On to `Nc1nc2c(Cc3cccnc3)c[nH]c2c(=O)[nH]1`, for which the larval motility was 0.722 (inactive).

Regarding `Nc1nc(Nc2ccc3nc(-c4ccc(F)cc4)cc(N)c3c2)cc(-c2ccccc2)n1`, the larval motility is 0.547 (inactive).

With `CC#C[C@]1(O)CC[C@H]2[C@@H]3CCC4=CC(=O)CCC4=C3[C@@H](c3ccc(N(C)C)cc3)C[C@@]21C`, the larval motility is 0.693 (inactive).

`O=c1cc(OCc2ccccc2)ccn1Cc1ccccc1`: the larval motility was 1.27 (inactive).

Turning to `CC(C)(C)c1ccc(C(Cn2cccc(C(F)(F)F)c2=O)NC2Cc3ccccc3C2)cc1` (stereo not given), the larval motility was 0.686 (inactive).

For `c1ccc(-c2nnc3c4ccccc4c(N4CCNCC4)nn23)cc1`, the larval motility is 0.808 (inactive).

On to `O=C(CCc1ccc2c(c1)OCO2)NCc1ccc(-c2ccccc2F)cc1`, for which the larval motility is 0.778 (inactive).

Regarding `Fc1ccc2c(/C=C/c3cccnc3)c[nH]c2c1`, the larval motility is 1.04 (inactive).

Consider `Nc1nc(=O)c(Br)c(-c2cccc(Cl)c2)[nH]1`, for which the larval motility is 0.895 (inactive).

For `CC(C)(C)c1ccc(Oc2ccc(N)cc2)cc1`, the larval motility was 0.91 (inactive).

On to `CCCCSc1nc(N)c2[nH]c(=O)c(=O)n(Cc3ccccc3)c2n1`, for which the larval motility was 0.896 (inactive).

`Cc1cc(O)c2c(c1)C(=O)c1c(I)c(O)c(I)c(O)c1C2=O`: the larval motility was 0.851 (inactive).

For the compound `O=S(=O)(Nc1cccc2cccnc12)c1ccccc1`, the larval motility is 0.587 (inactive).

Staying with this test, now noted: 10 µM; 24 h.
Regarding `Nc1nc(N)c2c(Sc3ccccc3)cccc2n1`, the larval motility was 0.982 (inactive).

With `CC1CN(c2ncnc3c2c(-c2ccccc2)cn3-c2ccc(F)cc2)CC(C)O1` (stereo not given), the larval motility was 0.856 (inactive).

Consider `Oc1cccc(C(Nc2nccs2)c2ccc3cccnc3c2O)c1` (stereo not given), for which the larval motility is 0.912 (inactive).

In the case of `Cc1ccccc1NC(=O)Nc1cccc([N+](=O)[O-])c1`, the larval motility was 1.34 (inactive).

Turning to `OB1OCc2cc(Cl)ccc21`, the larval motility is 1.04 (inactive).

Consider `CC[N+]1(C/C2=C/CCCCCC2)CCC(NC(=O)C2c3cc(Cl)ccc3Oc3ccc(Cl)cc32)CC1` (stereo not given), for which the larval motility was 0.723 (inactive).

As for `Nc1nc(F)nc2c1ncn2[C@H]1O[C@@H](CO)[C@H](O)[C@@H]1O`, the larval motility is 0.854 (inactive).

`Nc1nc2c(Cc3cccnc3)c[nH]c2c(=O)[nH]1`: the larval motility was 0.771 (inactive).

In the case of `Nc1nc(Nc2ccc3nc(-c4ccc(F)cc4)cc(N)c3c2)cc(-c2ccccc2)n1`, the larval motility is 0.261 (active).

As for `CC#C[C@]1(O)CC[C@H]2[C@@H]3CCC4=CC(=O)CCC4=C3[C@@H](c3ccc(N(C)C)cc3)C[C@@]21C`, the larval motility was 0.826 (inactive).

As to `O=c1cc(OCc2ccccc2)ccn1Cc1ccccc1`, the larval motility is 1.69 (inactive).

For the compound `CC(C)(C)c1ccc(C(Cn2cccc(C(F)(F)F)c2=O)NC2Cc3ccccc3C2)cc1` (stereo not given), the larval motility is 0.846 (inactive).

In the case of `c1ccc(-c2nnc3c4ccccc4c(N4CCNCC4)nn23)cc1`, the larval motility is 1.34 (inactive).

Turning to `O=C(CCc1ccc2c(c1)OCO2)NCc1ccc(-c2ccccc2F)cc1`, the larval motility was 0.677 (inactive).

With `Fc1ccc2c(/C=C/c3cccnc3)c[nH]c2c1`, the larval motility was 0.678 (inactive).

Turning to `Nc1nc(=O)c(Br)c(-c2cccc(Cl)c2)[nH]1`, the larval motility was 0.972 (inactive).

Take `CC(C)(C)c1ccc(Oc2ccc(N)cc2)cc1`: the larval motility is 1.33 (inactive).

`CCCCSc1nc(N)c2[nH]c(=O)c(=O)n(Cc3ccccc3)c2n1`: the larval motility is 1.51 (inactive).

In the case of `Cc1cc(O)c2c(c1)C(=O)c1c(I)c(O)c(I)c(O)c1C2=O`, the larval motility is 1.08 (inactive).

For `O=S(=O)(Nc1cccc2cccnc12)c1ccccc1`, the larval motility is 0.61 (inactive).
